Assay outcomes (PubChem)
This is a sample that favours compounds with a hit; in the whole collection about 1.8% have one here.
GLP1R inv ag = GLP-1 receptor (human) inverse agonism; P43220; HEK293 GLP-1R CRE-luciferase, luminescence, 24 h; GLP-1R form is constitutively active; Potency, µM (doses to about 38.3 µM), for the others: top-dose activity change, negative = inhibition, actives largely listed as inhibitors; 410,000 compounds, 1.6% hits; AID 624417; also: potency is read from the fitted curve at half-maximal effect; % is scaled to controls: 0 for no effect and ±100 for the full control effect; nearly all actives have a fitted effect of over 55% in size
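Constitutively active GLP-1R drives a cAMP-responsive luciferase in stably transfected HEK293 cells; test compounds are added after overnight (12 h) attachment and left 24 hr, and signal loss in luminescence marks inhibition.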
TRPML1 blocker = human mucolipin-1 channel inhibition; TRPML1-inducible cells, Ca2+ dye fluorescence, FDSS; hits give low values; inhibition of EC80 agonist-evoked calcium signal; AID 624415; 390,000 compounds, 0.02% hits; Q9GZU1; activity change, negative = inhibition, % (no concentration beside the values); in the data active = activity change below about -50%; inconclusive = between about -30% and that limit;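 also: stimulus is agonist 54-4 at its EC80 concentration; % is scaled to controls: 0 for no effect and ±100 for the full control effect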
Target sequence (Q9GZU1 whole entry, looked up): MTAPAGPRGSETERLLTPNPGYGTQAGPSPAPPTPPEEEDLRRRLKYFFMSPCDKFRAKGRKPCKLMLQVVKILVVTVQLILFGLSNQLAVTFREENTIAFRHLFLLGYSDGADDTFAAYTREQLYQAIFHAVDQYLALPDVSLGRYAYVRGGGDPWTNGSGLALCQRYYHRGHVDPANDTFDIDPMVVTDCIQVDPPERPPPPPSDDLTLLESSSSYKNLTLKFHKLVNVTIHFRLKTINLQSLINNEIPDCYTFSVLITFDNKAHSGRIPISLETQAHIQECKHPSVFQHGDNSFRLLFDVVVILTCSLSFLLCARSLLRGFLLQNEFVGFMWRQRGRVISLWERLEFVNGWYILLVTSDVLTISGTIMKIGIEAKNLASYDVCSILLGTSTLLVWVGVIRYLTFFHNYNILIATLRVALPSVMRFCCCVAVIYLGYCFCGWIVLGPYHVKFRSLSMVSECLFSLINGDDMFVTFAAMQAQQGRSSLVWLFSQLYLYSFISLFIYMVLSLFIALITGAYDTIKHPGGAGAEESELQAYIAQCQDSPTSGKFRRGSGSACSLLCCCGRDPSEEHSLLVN
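Calcium fluorescence in TRPML1-DL cells induced overnight with Tet: a 110 s read after compound pin addition, then a 110 s antagonist read after challenge with 54-4 at 4 uM final (EC80).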
GLP1R ag = activates the human GLP-1 receptor | HEK293 GLP-1R CRE-luciferase, luminescence, 4-6 h; cells express a hypersensitive GLP-1R form | Potency, µM (series often up to 45.6 µM), inactives show top-dose activation, hits mostly activators | 380,000 compounds, 0.007% hits; also: potency is read from the fitted curve at half-maximal effect; % of control where 0% means no effect
HEK293 tox = cytotoxic in the GLP-1 receptor inverse agonist counter-screen; HEK293 cAMP-luciferase reporter cells, luminescence, 24 h; Potency, µM (top dose mostly 38.3 µM), without a hit: at the top dose activity change, negative = inhibition, usual class: inhibitors; 410,000 compounds, 0.13% hits; AID 624418;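 also: loss of luciferase light is scored as toxicity; potency is read from the fitted curve at half-maximal effect; % is scaled to controls: 0 for no effect and ±100 for the full control effect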
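Luminescence readout: signal drop marks cytotoxicity. Plated cells grew 12 h at 37 °C, 5% CO2, received 23 nL compound for 24 h, then got luciferase reagent, read after 12 min at RT.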
TRPML1 agonist = human mucolipin-1 channel agonism; TRPML1-expressing cells, Ca2+ dye fluorescence, FDSS; activation, % (test concentration not listed); Q9GZU1; 410,000 compounds, 0.12% hits; in the data active = activation above about 50%; inconclusive = mostly about 30% to 49%; also: 0% is about no effect
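TRPML1-DL cells, Tet-induced overnight (~16 h, 37 degrees C), loaded 45-90 min at room temperature with Ca8 no-wash calcium dye plus quencher. FDSS fluorescence: 10 s baseline, compound pin-transfer, 110 s agonist read, then EC80 54-4 (4uM final) and 110 s antagonist read.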
The depositor's hits bear a star; ? = inconclusive; nt = not tested or not shown. Unless noted, calls follow the shape of the dose curve; as a rule, active = well fitted curve in the direction sought with a large enough effect; inconclusive = small, poorly fitted or top-dose-only effect, or another doubt; inactive = no such curve, though single readings can be large; an effect the other way counts as inactive or inconclusive.

SMILES | GLP1R inv ag | TRPML1 blocker | GLP1R ag | HEK293 tox | TRPML1 agonist
COc1ccc(CNC(=O)Cn2ncc3c4ccccc4n(Cc4cccc(Cl)c4)c3c2=O)cc1 | -12.1% | -7.5 | nt | -1.6% | 0.1
CCCCCCSc1ccc([C@H]2N[C@@](Cc3ccccc3)(C(=O)OC)[C@H]3C(=O)N(C)C(=O)[C@@H]23)cc1 | 11.2µM* | ? | 11.7% | -6.2% | 2.2
COc1cc(S(=O)(=O)NCCc2c(C)[nH]c3ccc(C)cc23)ccc1Br | 10µM* | 3.6 | nt | 0.2% | 1.7
Cc1ccccc1CNC(=O)C(=O)NCC(c1cccs1)S(=O)(=O)c1ccc(Cl)cc1 (configuration not stated) | ? | 25.5 | nt | 1.9% | 0.3
O=C(CCSc1ccccc1)Nc1nccs1 | -0.2% | -9.4 | -14.4% | 4.6% | 0.3
CN1CCN(CC(=O)N2c3ccccc3C(C)(c3ccccc3)CC2(C)C)CC1 (configuration not stated) | 10µM* | 20.5 | -10.0% | -24.2% | 0.5
O=C(NNc1cccc(Cl)c1)c1cccnc1Cl | 1.26µM* | -0.1 | -2.0% | -33.7% | 0.7
Cc1ccccc1Nc1nnc(-c2ccc(C)c(S(=O)(=O)N3CCCCC3)c2)c2ccccc12 | 3.16µM* | 49.2 | nt | 0.8% | -0.1
CSc1cccc(Nc2cc(C(=O)NCCCN(Cc3ccccc3)C(C)C)c3ccccc3n2)c1 | ? | -18.0 | nt | 0.8% | 0.9
CCOc1ccc(C(=O)NCCc2csc(-c3cccnc3)n2)cc1 | -13.5% | -0.6 | -6.6% | -1.7% | 0.8
O=C(Nc1ccc(F)cc1)NC1CCCCCCC1 | ? | -15.3 | -1.4% | -4.5% | 0.0
Cc1cc(C)nc(NC(=S)NC(=O)c2ccccc2F)n1 | 14.9% | 6.1 | 11.8% | -22.0% | -0.1
CCCCOc1ccc(C(=O)NCC2(N3CCN(C)CC3)CCCCC2)cc1 | -5.6% | -2.7 | nt | 1.5% | 0.7
NC(=O)N1c2ccccc2C=Cc2ccccc21 | 6.6% | -10.1 | 8.5% | 2.5% | 0.1
CCC(C(=O)Nc1ccc(C(=O)OC)cc1)n1nc(-c2ccc(C)c(C)c2)ccc1=O (configuration not stated) | -9.4% | 26.6 | nt | -7.1% | 0.5
COc1ccc(C(=O)NCc2nnc(SCC(=O)Nc3ccc(F)cc3)n2-c2ccccc2)cc1 | -23.5% | -2.1 | 0.7% | 2.2% | -1.0
Cc1cc(C)cc(NC(=O)CSc2nc3c([nH]c4ccccc43)c(=O)n2-c2ccc(F)cc2)c1 | 13.1% | -3.0 | -5.6% | 10.3% | 1.8
CC(C)Cc1nc2ccccc2n1CCc1ccccc1 | 12.6µM* | -1.1 | 17.5% | ? | 1.6
COc1ccc(C(CNC(=O)c2cccc(S(=O)(=O)Nc3ccc(F)cc3)c2)N2CCCC2)cc1 (configuration not stated) | 10µM* | 3.7 | -11.4% | -12.4% | -0.5
Clc1ccc(C2CC(c3ccco3)n3ncnc3N2)cc1Cl (configuration not stated) | 10µM* | -2.9 | 4.9% | -15.7% | 2.2
NC(=O)C(C(=O)/C=C/c1ccc(Cl)cc1)=C1SCCS1 | 3.98µM* | 25.5 | -8.1% | -28.4% | 3.6
FC(F)(F)c1ccc(C2[C@H]3CN(Cc4ccc(-c5ccccc5)cc4)[C@H](c4ccccc4)C34CC2(c2cccnc2)C4)cc1 (some centres not stated) | 1.1% | -13.0 | -5.0% | 9.1% | 0.2
O=C(CN(c1ccccc1Cl)S(=O)(=O)c1ccccc1)NCc1ccccc1 | -28.5% | 37.5 | 12.3% | 9.6% | 2.9
COc1ccc(OC)c(NC(=O)CSC2=Nc3ccccc3C3=NC(CC(=O)NCc4ccco4)C(=O)N23)c1 (configuration not stated) | 11.2µM* | 39.1 | nt | 17.2% | 4.8
Cc1c(N=C/C=C2\N(C)c3ccccc3C2(C)C)c(=O)n(-c2ccccc2)n1C | ? | 25.2 | 0.8% | 2.24µM* | 0.9
N#CC(C#N)=C1C=C2C=C(N3CCOCC3)CCC2CC1 (configuration not stated) | -0.4% | -6.9 | -0.6% | -8.8% | 123.1*
CC1CCN(CC(=O)Nc2ccc(S(=O)(=O)N3CCCCC3)cc2)CC1 | ? | 13.1 | -7.1% | 13.2% | 0.5
